PubChem BioAssay AID652104 (National Center for Advancing Translational Sciences (NCATS), 2013)
About 7,200 (1.8%) of roughly 410,000 compounds were called active. Another 7% or so got no clear call; they are omitted. Calls follow the shape of the dose curve; as a rule, active = well fitted activation curve with a large enough effect; inconclusive = small, poorly fitted or top-dose-only effect, or another doubt; inactive = no such curve, though single readings can be large or run the other way. The sample as a whole holds a higher share of actives than the screen did.

Experiment: qHTS of TDP-43 Inhibitors; also: nearly all actives have a fitted effect of over 50% in size; as to growth rescue (activation): % of control where 0% means no effect
Conditions: TDP-43 expressing yeast growth rescue, BacTiter-Glo, 24 h; series mostly up to 46.1 µM; growth rescue (activation): at the top concentration
Method in brief: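 Readout is BacTiter-Glo luminescence of cell growth, so inhibitors register as activators. TDP-43-expressing yeast at OD600=0.02 in galactose medium, after raffinose pregrowth to mid-log, were incubated with compound for 24 hr at 30 deg C.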
Potency is read from the fitted curve at half-maximal effect.

Growth rescue (activation), inactive:
COc1ccc(Cn2ccnc2SCC(=O)Nc2ccc3c(c2)OCO3)cc1 31.9%
Cc1ccc(NC(=O)C2CCN(S(=O)(=O)c3cc(-c4noc(C)n4)ccc3C)CC2)c(C)c1 -6.47%
Cc1cc(=O)n(CC(=O)Nc2cccc([N+](=O)[O-])c2)c(-n2nc(C)cc2C)n1 28.7%
CCC(=O)N1CCc2cc(S(=O)(=O)NC(Cc3ccccc3)C(=O)NCc3ccccc3)ccc21 (stereo not given) 16.9%
CN1CCN(C(CNC(=O)c2ccccc2F)c2ccc3c(c2)OCO3)CC1 (stereo not given) 22.5%
CCn1cc(C(=O)N2CCN(c3cc(Cl)ccc3C)CC2)c(=O)c2cc(S(=O)(=O)N3CCCC3)ccc21 15.1%
COCCNC(=O)CSc1c(C)cnc2c1c(=O)n(C)c(=O)n2C 12.2%
N/C(=N\OC(=O)CCn1cccc(C(F)(F)F)c1=O)c1ccc(OC(F)(F)F)cc1 2.9%
Cc1ccc(Cl)cc1NC(=O)Cc1ccc(-n2c(C)nc3cccnc32)cc1 -9.49%
CC(C)CC1C(=O)N(Cc2cn(Cc3ccco3)nn2)CCS(=O)(=O)N1Cc1ccc(-c2ccc(Cl)c(Cl)c2)cc1 (stereo not given) 15.1%
Cc1ccsc1CN(C(=O)c1oc2ccc(Br)cc2c1C)C1CCS(=O)(=O)C1 (stereo not given) 32.2%
CCOC(=O)c1cnc2c(C)cc(C)cc2c1Nc1ccc(N2CCOCC2)cc1 22.4%
Cc1ccc(NC(=O)COc2ccc(-n3ccnc3)cc2)cc1Cl -4.75%
CCc1cccc(C)c1NS(=O)(=O)c1ccc(-c2cc(C)no2)s1 6.01%
Cc1ccc(OCC(=O)Nc2ccc(OCc3cc(=O)n4c(C)csc4n3)cc2)cc1C 7.26%
Cc1ccc(C)c(N2CCN(C(c3ccccc3)c3nnc(-c4ccccc4)o3)CC2)c1 (stereo not given) 20.5%
CCOc1cc(/C=N/n2cnnc2)c(Br)cc1O -10.2%
CC(=O)Nc1ccc(NC(=O)C2CCCN2S(=O)(=O)c2cccc(C(F)(F)F)c2)cc1 (stereo not given) 14.9%
COc1ccc(CCNc2nc(-c3ccc(F)cc3)cc(C(F)(F)F)n2)cc1OC -15.4%
CCOC(=O)Cc1csc(SCC(=O)Nc2ccc(C)cc2F)n1 14.9%
CCOC(=O)C1CCCN(C(=O)Cn2ncc3c(C)n(Cc4ccc(F)cc4)c(C)c3c2=O)C1 (stereo not given) 14.2%
O=C(Oc1ccc(Br)cc1C(=S)N1CCOCC1)c1cccc([N+](=O)[O-])c1 11%
COC(=O)c1ccc2nc(-c3ccc(C)cc3)c(Cc3ccc(OC)cc3C)n2c1 22.3%
COc1ccc(C)cc1-n1c(-c2ccc(C)cc2)cc2c1CC(C)(C)CC2=O 6.79%
CC1CN(C(=O)N2CCC(C(=O)NCc3cccs3)CC2)c2ccccc2O1 (stereo not given) 26.7%
COc1ccc(C2=CC(c3ccccc3Cl)n3nc(-c4ccc(Cl)cc4)nc3N2)cc1 (stereo not given) 9.18%
COc1cccc(CNC(=O)c2ccc3c(c2)sc2nc(-c4cccc(OC)c4)cn23)c1 11.4%
CCOc1ccccc1CNCc1c(C(=O)O)c(C)n(Cc2ccc(C)cc2)c1C -8.38%
CCN(c1ncnc2c1cnn2-c1ccc(C)cc1)C1CCCCC1 22%
COc1cc(C(=O)NCCS(=O)(=O)N2CCN(c3ccccc3)CC2)cc(OC)c1OC 22.3%
CCc1ccccc1OCCSc1nc(-c2cccs2)nc2cc(=O)[nH]n12 2.88%
C[C@H]1NS(=O)(=O)c2cc(Cl)ccc2O[C@@H]1c1ccccc1 0.684%
CC1CCCN(Cc2c(O)ccc3c(=O)c(Oc4ccc(C(C)(C)C)cc4)c(C(F)(F)F)oc23)C1 (stereo not given) 12.6%
CCCCn1c(=S)[nH]c2ncccc2c1=O 23.4%
CCOc1ccc(CCNC(=O)c2csc3c2CCCCC3)cc1 9.4%
Cc1ccc2c(=O)c(C(=O)c3cccc(Cl)c3)cn(CC(=O)NCc3ccccc3)c2n1 -1.08%
O=C1OCC2=C1C(c1ccc(Cl)cc1)c1cc3c(cc1O2)OCO3 (stereo not given) -12.4%
CCOc1ccc(OCC)c(NC(=O)c2cc(C)nc3c2c(C)nn3-c2cccc(Cl)c2C)c1 19.8% [at 9.22 µM]
CCCCC/C=C/C1=CC(=O)C[C@H](c2ccc(Cl)cc2)C1 15.5%
CCC(C)N(C(=O)CSc1ncnc2c1cnn2-c1ccccc1)C1CCS(=O)(=O)C1 (stereo not given) 21.9%
Cn1nccc1C(=O)NC1CCCc2c1cnn2-c1ccc(F)cc1F (stereo not given) 10.7%
Cn1nc(-c2ccc(Cl)cc2)c2cc(C(=O)NCc3ccco3)sc21 19.9%

Potency, active:
CCOc1ccc(C2=CC(c3ccccc3)n3ncnc3N2)cc1 (stereo not given) 17.8 µM
Cc1ccc(-c2ccc(CN3C(C(C)C)C(=O)N(Cc4cn(CCC5OCCCO5)nn4)CCS3(=O)=O)cc2)cc1 (stereo not given) 35.5 µM
Cc1ccccc1NC(=O)CSC(=O)c1ccccc1 14.1 µM
COc1ccccc1N1CCN(/N=C\C(Br)=C\c2ccccc2)CC1 11.2 µM
O=C(N/N=C\c1cc(Br)c(Br)o1)C1COc2ccccc2O1 (stereo not given) 11.2 µM
COc1ccc(-c2csc(Nc3ccccn3)n2)cc1 3.55 µM
CCOC(=O)c1ccc(CSc2nnc3cc(C)c4ccccc4n23)cc1 22.4 µM
O=c1[nH]c2cc(Br)ccc2n2cccc12 10 µM
COc1ccccc1-c1n[nH]c2c1[C@H](C)CC[C@H]2C(C)C 25.1 µM
Cc1cc2c(cc3c(SCc4cccc(Cl)c4)nnc(C)n32)o1 20 µM
O=C(c1cccc2ccccc12)N1CCN(c2ccccc2F)CC1 12.6 µM
Cc1nc2sc(C(=O)c3ccccc3)c(N)c2c2c1CCCC2 22.4 µM
CSc1nnc(NC(=O)c2nc(S(=O)(=O)Cc3ccc(C)cc3)ncc2Cl)s1 11.2 µM
